Data on 19 molecules can be found in PubChem BioAssay.

The term inhibition denotes the change of the read-out against control, counted positive when it falls.

Values without a mark were called inactive. For some assays here: Measured potencies and affinities stand elsewhere. Active and inactive are the calls of the source. Unless noted, how the calls were made is not given here.

Experiment [1] is described as follows: antimalarial activity against Dd2 strain (AID 2302;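 active means growth inhibition above 50% at the single 2 µM test dose, taken to imply half-maximal potency below 2 µM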;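 further: 0% = DMSO untreated growth and 100% = chloroquine plus artemisinin killed control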). The following applies: P. falciparum Dd2 in RBCs, LDH growth readout, 72 h; at 2 µM; active compounds read high.
Experiment [2] can be described thus: human hepatoma cell viability loss – ATP luminescence, cytotoxicity control for P. falciparum antimalarial project, primary screen (AID 2303;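 active means inhibition above 50%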;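 further: 0% = DMSO wells and 100% = digitonin-killed cells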). As to conditions: HepG2 viability, 24-48 h, at 10 µM, active compounds read high.
The target in experiment [3] is L-lactate dehydrogenase (Plasmodium falciparum (isolate CDC / Honduras)) (UniProt Q27743). As to the kind of experiment: PfLDH activity inhibition – cell lysate, 3D7 strain, counter-screen for P. falciparum growth inhibition project (AID 2304).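 Further: 0% = vehicle and 100% = reference inhibitor.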 The following applies: P. falciparum 3D7 crude extract, LDH APAD/NBT absorbance; at 2 µM; active compounds read high. (In general: A counterscreen serves to expose hits that act by an unwanted route or on another target.)
Sequence of L-lactate dehydrogenase (Plasmodium falciparum (isolate CDC / Honduras)) (Q27743 whole entry, looked up): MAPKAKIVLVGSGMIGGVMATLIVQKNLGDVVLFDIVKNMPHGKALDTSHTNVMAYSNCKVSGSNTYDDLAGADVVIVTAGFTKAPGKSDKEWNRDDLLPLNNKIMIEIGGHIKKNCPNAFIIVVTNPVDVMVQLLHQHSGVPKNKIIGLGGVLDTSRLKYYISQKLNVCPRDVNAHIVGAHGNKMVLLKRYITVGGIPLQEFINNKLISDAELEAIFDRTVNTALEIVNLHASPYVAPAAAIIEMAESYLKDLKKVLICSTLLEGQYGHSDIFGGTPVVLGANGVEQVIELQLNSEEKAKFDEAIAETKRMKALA

Experiment [4] in a line: inhibition of 3D7 malaria parasite growth – strain 3D7 (AID 2306).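 Further: 0% = DMSO wells and 100% = chloroquine plus artemisinin control wells.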 As to conditions: P. falciparum 3D7 erythrocytic growth, LDH absorbance, 72 h; at 2 µM; active compounds read high.
For experiment [5], the target named is Calcium-dependent protein kinase 1 (Plasmodium falciparum (isolate 3D7)) (UniProt P62344). Kind of experiment: PfCDPK1 kinase inhibitors, biochemical, TCAMS library (AID 1159585; cut-off not given, nearly all actives have IC50 up to about 0.98 µM;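 further: inhibitors leave more ATP so luminescence rises with inhibition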). As to conditions: recombinant PfCDPK1, Kinase-Glo ATP depletion luminescence. (Kinase-Glo measures the ATP left after a reaction by luminescence.)
Sequence of Calcium-dependent protein kinase 1 (Plasmodium falciparum (isolate 3D7)) (P62344 whole entry, looked up): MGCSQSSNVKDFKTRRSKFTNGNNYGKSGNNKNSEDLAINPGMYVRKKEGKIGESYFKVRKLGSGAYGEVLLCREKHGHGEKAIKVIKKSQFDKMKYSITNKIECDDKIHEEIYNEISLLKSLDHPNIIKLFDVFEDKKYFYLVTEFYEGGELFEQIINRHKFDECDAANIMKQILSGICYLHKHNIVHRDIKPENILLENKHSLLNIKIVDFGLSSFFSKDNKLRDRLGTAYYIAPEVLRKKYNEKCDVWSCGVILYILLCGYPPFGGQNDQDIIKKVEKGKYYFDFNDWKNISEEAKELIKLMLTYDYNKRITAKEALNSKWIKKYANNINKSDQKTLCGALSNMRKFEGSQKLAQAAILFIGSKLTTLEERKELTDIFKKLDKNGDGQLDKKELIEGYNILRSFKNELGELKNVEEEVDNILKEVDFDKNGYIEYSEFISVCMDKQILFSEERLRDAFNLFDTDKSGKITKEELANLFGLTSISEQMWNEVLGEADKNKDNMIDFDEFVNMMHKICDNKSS
In experiment [6] the target is Plasmodium falciparum protein kinase 6 (PK6, PF3D7_1337100) (UniProt Q8IDW1). Kind of experiment: PfPK6 kinase inhibitors, biochemical, TCAMS library (AID 1159586). As to conditions: recombinant PfPK6, Kinase-Glo ATP depletion luminescence.
Sequence of Plasmodium falciparum protein kinase 6 (PK6, PF3D7_1337100) (Q8IDW1 1-305): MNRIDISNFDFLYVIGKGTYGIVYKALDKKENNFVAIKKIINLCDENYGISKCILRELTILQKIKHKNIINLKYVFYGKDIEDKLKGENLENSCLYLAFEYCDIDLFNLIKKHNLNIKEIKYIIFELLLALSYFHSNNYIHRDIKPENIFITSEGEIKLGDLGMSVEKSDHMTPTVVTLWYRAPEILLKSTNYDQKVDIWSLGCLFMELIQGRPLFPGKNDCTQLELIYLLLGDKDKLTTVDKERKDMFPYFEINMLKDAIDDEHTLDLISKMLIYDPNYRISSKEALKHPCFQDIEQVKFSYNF
Experiment [7] concerns the target Protein kinase 7 (PK7), Plasmodium falciparum 3D7 (PF3D7_0213400) (UniProt Q7YTF7). As to the kind of experiment: inhibition of Plasmodium PK7 catalytic activity – biochemical, TCAMS antimalarial set, Kinase-Glo luminescence (AID 1159587). The following applies: recombinant PfPK7, Kinase-Glo ATP depletion luminescence.
Experiment [8] deals with Calcium-dependent protein kinase 4 (Plasmodium falciparum (isolate 3D7)) (UniProt Q8IBS5). Kind of experiment: PfCDPK4 kinase inhibitors, biochemical, TCAMS library (AID 1159588; cut-off not given, nearly all actives have IC50 up to about 0.91 µM). The following applies: recombinant PfCDPK4, Kinase-Glo ATP depletion luminescence.
Sequence of Calcium-dependent protein kinase 4 (Plasmodium falciparum (isolate 3D7)) (Q8IBS5 whole entry, looked up): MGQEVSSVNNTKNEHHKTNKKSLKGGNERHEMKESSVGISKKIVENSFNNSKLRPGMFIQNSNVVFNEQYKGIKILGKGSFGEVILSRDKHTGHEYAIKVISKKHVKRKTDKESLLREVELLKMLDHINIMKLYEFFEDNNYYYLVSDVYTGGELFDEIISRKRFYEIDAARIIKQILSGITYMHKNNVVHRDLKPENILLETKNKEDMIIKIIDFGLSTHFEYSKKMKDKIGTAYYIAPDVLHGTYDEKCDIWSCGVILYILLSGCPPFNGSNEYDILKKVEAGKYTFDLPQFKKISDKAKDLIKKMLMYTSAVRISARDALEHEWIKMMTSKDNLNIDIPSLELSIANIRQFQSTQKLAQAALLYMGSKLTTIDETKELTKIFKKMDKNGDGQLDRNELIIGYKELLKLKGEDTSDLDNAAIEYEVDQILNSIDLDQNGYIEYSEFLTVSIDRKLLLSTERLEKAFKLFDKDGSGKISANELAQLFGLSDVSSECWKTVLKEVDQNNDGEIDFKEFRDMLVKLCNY

Sequence of Protein kinase 7 (PK7), Plasmodium falciparum 3D7 (PF3D7_0213400) (Q7YTF7 1-343): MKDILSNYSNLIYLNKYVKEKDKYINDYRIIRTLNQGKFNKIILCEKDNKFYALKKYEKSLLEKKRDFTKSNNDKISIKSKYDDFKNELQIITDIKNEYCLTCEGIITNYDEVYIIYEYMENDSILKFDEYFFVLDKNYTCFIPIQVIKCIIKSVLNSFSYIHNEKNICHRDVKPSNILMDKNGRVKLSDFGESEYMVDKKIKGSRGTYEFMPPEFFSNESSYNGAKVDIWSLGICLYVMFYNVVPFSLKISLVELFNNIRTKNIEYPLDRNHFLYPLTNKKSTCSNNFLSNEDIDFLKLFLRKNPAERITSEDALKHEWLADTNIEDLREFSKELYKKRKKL

`COc1cccc(-c2csc(C(=O)NCC3CCN(Cc4ccc(C(C)C)cc4)C3)c2)c1` (configuration not stated): the figures for the growth inhibition in experiment [1] and in experiment [4] were 9% and 86% (active), respectively. Also, the inhibition in experiment [2] is 35%; in experiment [3] it was 0%. Besides, the result in experiment [5], in experiment [6], in experiment [7] and in experiment [8] was inactive.
For `CN1CCC(NCc2ccc(-c3cccc(S(=O)(=O)NCc4ccccc4)c3)cc2)CC1`, the figures for the growth inhibition in experiment [1] and in experiment [4] were 94% (active) and 101% (active), respectively. In addition, the inhibition in experiment [2] was 72% (active); in experiment [3], -3%. Besides, the result in experiment [5], in experiment [6], in experiment [7] and in experiment [8] was inactive.
On to `O=C(CCCCCNC(=O)c1ccc(O)c(-c2ccc(Cl)c(Cl)c2)c1)NCCN1CCCC1`, for which the figures for the growth inhibition in experiment [1] and in experiment [4] were 2% and 90% (active), respectively. Also, the results for the inhibition in experiment [2] and in experiment [3] were -6% and -2%, respectively. Moreover, the outcome in experiment [5], in experiment [6], in experiment [7] and in experiment [8] was inactive.
On to `Cc1cc(N2CCOCC2)nc(Nc2ccc(NC(=O)Nc3ccc(F)cc3)cc2)n1`, for which the growth inhibition in experiment [1] is 34%; in experiment [4], 101% (active). In addition, the inhibition in experiment [2] is 35%; in experiment [3], -2%. The outcome in experiment [5], in experiment [6], in experiment [7] and in experiment [8] was inactive.
In the case of `Oc1ccc(-c2nc3c4cc(I)ccc4c4ccc(I)cc4c3[nH]2)cc1`, the growth inhibition in experiment [1] was 51% (active); in experiment [4], 98% (active). For the same molecule, the inhibition in experiment [2] was -3%; in experiment [3] it was 2%. Besides, the outcome in experiment [5], in experiment [6], in experiment [7] and in experiment [8] was inactive.
As for `O=c1ccccn1CCCC1CCCCN1` (configuration not stated), the growth inhibition was -1% in experiment [1] and 96% (active) in experiment [4]. Besides, the inhibition in experiment [2] was -1%; in experiment [3], 0%. Besides, the result in experiment [5], in experiment [6], in experiment [7] and in experiment [8] was inactive.
Consider `CCN(CCCN1CCCCC1)c1nc(C)cc(Nc2ccc(Cl)cc2)n1`, for which the values for the growth inhibition in experiment [1] and in experiment [4] were 92% (active) and 98% (active), respectively. The inhibition is 30% in experiment [2] and 3% in experiment [3]. Further, the outcome in experiment [5], in experiment [6], in experiment [7] and in experiment [8] was inactive.
Consider `OC(CNCc1ccccc1OCc1ccccc1)c1cc(Br)cs1` (configuration not stated), for which the growth inhibition was 88% (active) in experiment [1] and 97% (active) in experiment [4]. The figures for the inhibition in experiment [2] and in experiment [3] were 16% and 5%, respectively. For the same molecule, the outcome in experiment [5], in experiment [6], in experiment [7] and in experiment [8] was inactive.
For `O=C(Cc1cccc(O)c1)NCC(Cc1ccc(O)cc1)c1ccccc1` (configuration not stated), the growth inhibition was 97% (active) in experiment [1] and 91% (active) in experiment [4]. For the same molecule, the inhibition is -1% in experiment [2] and 3% in experiment [3]. For the same molecule, the outcome in experiment [5], in experiment [6], in experiment [7] and in experiment [8] was inactive.
Turning to `CCN(CCCN1CCCCC1)c1nccc(Nc2ccc(Cl)cc2)n1`, the growth inhibition in experiment [1] is 63% (active); in experiment [4] it was 89% (active). Moreover, the inhibition was 19% in experiment [2] and -1% in experiment [3]. In addition, the outcome in experiment [5], in experiment [6], in experiment [7] and in experiment [8] was inactive.
On to `FC(F)(F)c1ccc2nc(-c3cccc(-c4cccc(CNCC5CCCO5)c4)c3)[nH]c2c1` (configuration not stated), for which the growth inhibition in experiment [1] was 96% (active); in experiment [4], 100% (active). The inhibition in experiment [2] is 23%; in experiment [3], -2%. Further, the outcome in experiment [5], in experiment [6], in experiment [7] and in experiment [8] was inactive.
Take `O=C(Cc1ccccc1)NC(c1ccc(Cl)cc1)c1ccc2cccnc2c1O` (configuration not stated): the growth inhibition in experiment [1] is 64% (active); in experiment [4] it was 93% (active). Besides, the inhibition in experiment [2] is 50% (active); in experiment [3], -2%. Besides, the result in experiment [5], in experiment [6], in experiment [7] and in experiment [8] was inactive.
On to `Cc1ccc(NC(=O)c2ccc(CN3CCCN(CC4CCCCC4)CC3)cc2)cc1F`, for which the growth inhibition in experiment [1] is 61% (active); in experiment [4], 92% (active). Besides, the inhibition is 51% (active) in experiment [2] and -2% in experiment [3]. The result in experiment [5], in experiment [6], in experiment [7] and in experiment [8] was inactive.
Consider `O=C(CCOc1ccccc1)NCC1CCCO1` (configuration not stated), for which the growth inhibition is -11% in experiment [1] and 92% (active) in experiment [4]. The inhibition in experiment [2] was -10%; in experiment [3], -3%. In addition, the result in experiment [5], in experiment [6], in experiment [7] and in experiment [8] was inactive.
For the molecule `CS(=O)(=O)c1ccc(CNCc2cccc(-c3cccc(-c4nc5ccccc5[nH]4)c3)c2)cc1`, the growth inhibition in experiment [1] is 47%; in experiment [4], 101% (active). Also, the inhibition in experiment [2] was 3%; in experiment [3], -7%. Also, the result in experiment [5], in experiment [6], in experiment [7] and in experiment [8] was inactive.
With `CN1CCC(Oc2ccc(CN3CC[C@H](NC(=O)c4ccc(Cl)c(Cl)c4)C3)c3ccccc23)C1` (some centres not stated), the growth inhibition in experiment [1] is 82% (active); in experiment [4], 100% (active). In addition, the inhibition in experiment [2] was 52% (active); in experiment [3], 3%. For the same molecule, the outcome in experiment [5], in experiment [6], in experiment [7] and in experiment [8] was inactive.
Take `Cc1cccc2[nH]c(-c3cccc(-c4ccc(NC(=O)c5cccc(C(N)=O)c5)cc4)c3)nc12`: the growth inhibition is 61% (active) in experiment [1] and 100% (active) in experiment [4]. The figures for the inhibition in experiment [2] and in experiment [3] were 25% and 4%, respectively. In addition, the result in experiment [5], in experiment [6], in experiment [7] and in experiment [8] was inactive.
`O=C(/C=C/c1ccc(Cl)c(Cl)c1)NCCCCCN1CCCN(C(=O)Nc2ccc(Cl)cc2)CC1`: the growth inhibition in experiment [1] is -5%; in experiment [4] it was 100% (active). Further, the values for the inhibition in experiment [2] and in experiment [3] were 21% and -5%, respectively. Further, the result in experiment [5], in experiment [6], in experiment [7] and in experiment [8] was inactive.
In the case of `COc1ccc(Nc2ccnc3cc(-c4ccccn4)ccc23)cc1OC`, the growth inhibition is 26% in experiment [1] and 91% (active) in experiment [4]. The inhibition in experiment [2] was 14%; in experiment [3] it was 1%. Further, the outcome in experiment [5], in experiment [6], in experiment [7] and in experiment [8] was inactive.
